Source: the supplement of paper PMC11628255, “Interference of metal ions on the bioluminescent signal of firefly, Renilla, and NanoLuc luciferases in high-throughput screening assays” (Frontiers in Chemistry, 2024)
± gives the standard deviation of the averaged measurements.

Test system: NanoLuc luciferase (NLuc)
Experiment: residual bioluminescent signal relative to negative control without GSH; higher = less interference (more residual luciferase signal)
Conditions: screening conditions buffer
Description: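 Selected metal salts at 3-4 concentrations tested on purified FLuc, NLuc or RLuc in screening buffer with 0, 0.2 or 2 mM glutathione added; 10 min enzyme pre-incubation at RT, luminescence 10 min after substrate. Signal normalised to negative control without GSH (% N_VALUE); triplicate wells.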

[1] = metal salt concentration 1 mM, glutathione 0 mM
[2] = metal salt concentration 1 mM, glutathione 0.2 mM
[3] = metal salt concentration 1 mM, glutathione 2 mM

With `[Cl][Fe]([Cl])[Cl]` [iron(III) chloride] the residual bioluminescent signal (metal salt concentration 0.01 mM, glutathione 0 mM) was 95.59 ± 0.8%, the residual bioluminescent signal (metal salt concentration 0.01 mM, glutathione 0.2 mM) was 101 ± 6.7% and the residual bioluminescent signal (metal salt concentration 0.01 mM, glutathione 2 mM) was 82.7 ± 2.5%. It also gave a residual bioluminescent signal (metal salt concentration 0.816 mM, glutathione 0 mM) of 60.2 ± 3.4%, a residual bioluminescent signal (metal salt concentration 0.816 mM, glutathione 0.2 mM) of 69.1 ± 0.65% and a residual bioluminescent signal (metal salt concentration 0.816 mM, glutathione 2 mM) of 28.9 ± 1.5%. The residual bioluminescent signal [1] was 54.3 ± 4.4%, the residual bioluminescent signal [2] was 55.5 ± 7.2% and the residual bioluminescent signal [3] was 44.4 ± 35%. The residual bioluminescent signal (metal salt concentration 2.5 mM, glutathione 0 mM) was 4.41 ± 1.8%, the residual bioluminescent signal (metal salt concentration 2.5 mM, glutathione 0.2 mM) was 7.61 ± 0.73% and the residual bioluminescent signal (metal salt concentration 2.5 mM, glutathione 2 mM) was 1.69 ± 0.99%.
In the case of `[Cl][Fe][Cl]` [iron(II) chloride], the residual bioluminescent signal (metal salt concentration 0.05 mM, glutathione 0 mM) is reported as 94.3 ± 1.3%, the residual bioluminescent signal (metal salt concentration 0.05 mM, glutathione 0.2 mM) is reported as 100 ± 3.5% and the residual bioluminescent signal (metal salt concentration 0.05 mM, glutathione 2 mM) is reported as 82.2 ± 1.7%. For the same compound, the residual bioluminescent signal (metal salt concentration 0.88 mM, glutathione 0 mM) was 47.8 ± 5.5%, the residual bioluminescent signal (metal salt concentration 0.88 mM, glutathione 0.2 mM) was 49.4 ± 1.8% and the residual bioluminescent signal (metal salt concentration 0.88 mM, glutathione 2 mM) was 34.8 ± 2.7%. It also gave a residual bioluminescent signal [1] of 38.2 ± 3.3%, a residual bioluminescent signal [2] of 47.6 ± 1.5% and a residual bioluminescent signal [3] of 30.5 ± 2.4%. The residual bioluminescent signal (metal salt concentration 5 mM, glutathione 0 mM) was 1.69 ± 0.79%, the residual bioluminescent signal (metal salt concentration 5 mM, glutathione 0.2 mM) was 2.48 ± 0.68% and the residual bioluminescent signal (metal salt concentration 5 mM, glutathione 2 mM) was 7.22 ± 0.76%.
